The values that follow come from ChEMBL document CHEMBL3988442, “University of Dundee, Small-Polar-MMV Screening Library” (2021).

For the first assay, the target named is T1, Aspartate--tRNA(Asp/Asn) ligase (Mycobacterium tuberculosis (strain ATCC 25618 / H37Rv)) (UniProt P9WFW3). Also: in the data most compounds retested in dose-response had high values.
T1 sequence (whole entry): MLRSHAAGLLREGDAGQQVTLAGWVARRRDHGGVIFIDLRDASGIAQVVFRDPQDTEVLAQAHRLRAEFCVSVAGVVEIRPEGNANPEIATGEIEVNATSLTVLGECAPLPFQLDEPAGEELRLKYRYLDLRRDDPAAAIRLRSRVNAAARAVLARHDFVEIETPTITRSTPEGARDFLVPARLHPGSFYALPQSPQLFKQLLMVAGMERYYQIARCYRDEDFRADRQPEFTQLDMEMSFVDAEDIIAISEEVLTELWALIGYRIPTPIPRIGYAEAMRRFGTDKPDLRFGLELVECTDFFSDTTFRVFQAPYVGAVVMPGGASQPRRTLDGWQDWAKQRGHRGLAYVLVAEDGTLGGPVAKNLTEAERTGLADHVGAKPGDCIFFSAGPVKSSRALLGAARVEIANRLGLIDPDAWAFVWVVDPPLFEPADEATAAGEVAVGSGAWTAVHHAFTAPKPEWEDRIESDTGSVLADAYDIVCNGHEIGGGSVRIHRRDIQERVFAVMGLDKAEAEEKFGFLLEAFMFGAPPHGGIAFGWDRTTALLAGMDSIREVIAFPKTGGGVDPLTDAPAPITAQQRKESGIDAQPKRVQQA
The assay can be described thus: Assay for Asp RNA synthetase-1 from Mycobacterium tuberculosis. The format is functional. Set-up: scale not given: direction of the effect not stated beside the values. The conditions noted are these: 30 µM.
Take `CCOC(CC)C(=O)NCc1ccnc(Oc2ccc(F)cc2)c1` (centres undefined): the Percent Effect was determined as 0.301%. With `Cc1csc(C2CCCN(C(=O)c3ccc(=O)n(C)n3)C2)n1` (centres undefined), the Percent Effect turned out to be 3.09%. Same read-out and setting: to `CC(C(=O)N1CCc2ccccc2C1)n1cc(Br)cn1` (centres undefined) belongs 2.59%; to `Clc1ccc(OCCCN2CCN(c3cnccn3)CC2)cc1`, 1.06%.

Consider `Cc1noc([C@H]2C[C@H]3OCC[C@H]3N(Cc3ccc4c(c3)OCO4)C2)n1`, for which the Percent Effect stood at 2.03%.

`CCCS(=O)(=O)N1CCO[C@H]2[C@H](OCc3ccccn3)CC[C@@H]21`: the Percent Effect was 3.5%. On the same count and under the same terms, in the case of `CC(C)COCc1cncc2c1CCN(Cc1cnn(C)c1)C2` it was -0.981%; in that of `CCCc1noc(CCC(=O)N2CCCC2c2noc(C3CC3)n2)n1` (centres undefined), -2.66%. For the molecule `COc1ccc(CCNC(=O)C2CCC(Cn3cnnn3)CC2)cc1` (centres undefined), the Percent Effect is -2.03%.

Take `Cc1cc(-c2cnc(N3CCCC(C)C3)nc2-c2cccnc2C)on1` (centres undefined): the Percent Effect turned out to be 7.13%. Regarding `CN(Cc1ccccc1)CC(O)Cn1cnc2c(cnn2C)c1=O` (centres undefined), the Percent Effect was -0.522%.

Consider `CCc1nc(C2CCCN2C(=O)CCc2ccc3c(c2)OCO3)no1` (centres undefined), for which the Percent Effect came to 3.41%. For `C=C(C)CN(Cc1cccc(O)c1)C1CCC(O)CC1` (centres undefined), the Percent Effect was 5.8%. On the same count and under the same terms, to `Cc1ccc(F)cc1S(=O)(=O)N(C)CC(N)=O` belongs 2.69%; to `O=S1(=O)COCCN1Cc1cccc(Cl)c1`, -0.479%; to `CC(C)c1ccc(-c2nnn(CCNS(C)(=O)=O)n2)cc1`, -1.05%.

Consider `COc1ccc(C2Nc3cc(Cl)ccc3C3=NCCN32)cc1OC` (centres undefined), for which the Percent Effect is -3.07%. Turning to `O=C(CCNC(=O)c1ccoc1)Nc1c(F)cccc1F`, the Percent Effect came to 4.76%.

As for `Cc1cc(C)n(CC2CCCN2CCCS(=O)(=O)N(C)C)n1` (centres undefined), the Percent Effect was found to be 2.38%.

Another assay has as its target Shiga toxin 2 (Escherichia coli O157:H7) (UniProt P09385+P09386). The assay can be described thus: E. coli 0.157:H7 Shiga Toxin SOP - stx2 screening assay. The format is functional. Set-up: scale not given: direction of the effect not stated beside the values. As to conditions: 30 µM.
Turning to `O=C(C1CCCC1)N1CCN(Cc2nc(-c3ccco3)no2)CC1`, the Percent Effect is -10.1%.

For `CC(C)C(=O)N1CCCC(c2cc(C(F)F)n3ncnc3n2)C1` (centres undefined), the Percent Effect is -11.7%.

For `CCn1cnnc1CNC(=O)N1CCN(c2cccs2)CC1`, the Percent Effect was -43.6%. Same read-out and setting: to `COc1ccc(CN2CCn3cc(Cn4cccn4)nc3C2)cc1` belongs -37.1%; to `O=C(NCCc1ccccn1)NC1CCN(c2ncccn2)CC1`, -12.3%. Still for that read-out and setting: in the case of `CCn1nc(CC(C)C)cc1C(=O)NCCn1cccc1` it was -3.77%; in that of `COc1cc(C(=O)N2CCCS2(=O)=O)ccc1C`, -10.8%.

As for `CC(C)c1nc(CN(C)C2CCN(CCNS(C)(=O)=O)C2)no1` (centres undefined), the Percent Effect is -26.6%. On the same count and under the same terms, in the case of `Cn1cc(CN2CCC3(C2)CN(Cc2ccsc2)C3)cn1` it was -10.4%; in that of `O=C(NC1CC1)[C@H]1C[C@H]2OCC[C@H]2N(CC2CC2)C1`, -19.5%; in that of `O=C(Cc1ccc2c(c1)CCO2)N1CCN(c2cnccn2)CC1`, -23.3%. Same read-out and setting: to `Cc1ncc(CNC(=O)Nc2cc(C(F)(F)F)c[nH]c2=O)s1` belongs -19.6%. For the molecule `N#Cc1ccc(CNCC2CCN(CCO)CC2)cc1`, the Percent Effect is -29.9%. On to `Cc1nc(CCNC(=O)NCc2ccc(N(C)C)nc2)cs1`, for which the Percent Effect stood at 6.63%. Still for that read-out and setting: to `COc1ccc(NC(C)C(=O)NCCc2cccs2)cc1F` (centres undefined) belongs -24.3%; to `Cc1cc(C)nc(Nc2cccc(C3CCCN(C)C3)n2)n1` (centres undefined), 1.38%.

On to `Cc1cnc(CN(Cc2ccccc2)CC(O)c2cccs2)cn1` (centres undefined), for which the Percent Effect was -15.5%. Still for that read-out and setting: to `COCCN(C)Cc1ccc(OC)c(OC(F)F)c1` belongs -37.4%; to `C=C1c2ccccc2C(=O)N1CCC(=O)N1CCNC(=O)C1`, 25.2%; to `CCc1cccc(N2CCC(NC(=O)c3cc[nH]n3)CC2)c1`, 18.9%. Still for that read-out and setting: to `CNS(=O)(=O)c1ccc(CNC(=O)NCC2CCCO2)cc1` (centres undefined) belongs 25.4%; to `CCOC(CC)C(=O)NCc1ccnc(Oc2ccc(F)cc2)c1` (centres undefined), 5.28%; to `Cc1csc(C2CCCN(C(=O)c3ccc(=O)n(C)n3)C2)n1` (centres undefined), -15.3%. The same measure, in the same setting: to `CC(C(=O)N1CCc2ccccc2C1)n1cc(Br)cn1` (centres undefined) belongs -59.4%.

Turning to `Clc1ccc(OCCCN2CCN(c3cnccn3)CC2)cc1`, the Percent Effect was -6.97%. The same measure, in the same setting: to `Cc1noc([C@H]2C[C@H]3OCC[C@H]3N(Cc3ccc4c(c3)OCO4)C2)n1` belongs -3.36%; to `CCCS(=O)(=O)N1CCO[C@H]2[C@H](OCc3ccccn3)CC[C@@H]21`, -8.66%; to `CC(C)COCc1cncc2c1CCN(Cc1cnn(C)c1)C2`, -36.8%. For `CCCc1noc(CCC(=O)N2CCCC2c2noc(C3CC3)n2)n1` (centres undefined), the Percent Effect was found to be 6.31%. Still for that read-out and setting: in the case of `COc1ccc(CCNC(=O)C2CCC(Cn3cnnn3)CC2)cc1` (centres undefined) it was -4.05%; in that of `Cc1cc(-c2cnc(N3CCCC(C)C3)nc2-c2cccnc2C)on1` (centres undefined), -30.1%. On the same count and under the same terms, in the case of `CN(Cc1ccccc1)CC(O)Cn1cnc2c(cnn2C)c1=O` (centres undefined) it was -8.29%; in that of `CCc1nc(C2CCCN2C(=O)CCc2ccc3c(c2)OCO3)no1` (centres undefined), 6.69%; in that of `C=C(C)CN(Cc1cccc(O)c1)C1CCC(O)CC1` (centres undefined), 18.1%. Same read-out and setting: to `Cc1ccc(F)cc1S(=O)(=O)N(C)CC(N)=O` belongs -5.32%. In the case of `O=S1(=O)COCCN1Cc1cccc(Cl)c1`, the Percent Effect was 10.7%. The same measure, in the same setting: to `CC(C)c1ccc(-c2nnn(CCNS(C)(=O)=O)n2)cc1` belongs -43.9%. For the molecule `COc1ccc(C2Nc3cc(Cl)ccc3C3=NCCN32)cc1OC` (centres undefined), the Percent Effect was -59.6%. Take `O=C(CCNC(=O)c1ccoc1)Nc1c(F)cccc1F`: the Percent Effect was -4.74%. On the same count and under the same terms, in the case of `Cc1cc(C)n(CC2CCCN2CCCS(=O)(=O)N(C)C)n1` (centres undefined) it was 0.632%.
